Source: PubChem BioAssay (NCI)
The panel holds about 79,000 compounds, 15% with a hit somewhere; the sample as a whole holds those more often. No stated cut-off is given here; in the data, active means growth inhibition above about 70%; inactive means the rest.

Assays:
[1] = NCI Yeast Anticancer Drug Screen. Data for the rad50 strain (AID 155);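 further: 0% = growth of vehicle-only cultures of the same strain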; conditions: S. cerevisiae rad50 strain growth inhibition; at 50.0 µM; stronger effect = higher value
Method in brief: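 Readout: growth inhibition relative to vehicle-treated cultures. Compound exposure was carried out in a genetically defined yeast strain deficient in DNA damage repair.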

[2] = NCI Yeast Anticancer Drug Screen. Data for the mec2-1 strain (AID 157); conditions: S. cerevisiae mec2-1 strain, at 50.0 µM, stronger effect = higher value
Method in brief: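 Growth inhibition is read against vehicle-treated controls after compound exposure of the mec2-1 yeast strain, which is defective in DNA damage repair or cell cycle control.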

[3] = NCI Yeast Anticancer Drug Screen. Data for the sgs1 mgt1 strain (AID 161);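 further: 0% = growth of cultures given vehicle only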; conditions: S. cerevisiae sgs1 mgt1 strain, at 50.0 µM, stronger effect = higher value
Method in brief: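 Percent growth inhibition was derived by comparing compound-exposed mutant yeast with vehicle-exposed cultures. The strain carries alterations in DNA damage repair.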

[4] = NCI Yeast Anticancer Drug Screen. Data for the cln2 rad14 strain (AID 165);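 further: 0% = growth equal to vehicle treated cultures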; conditions: S. cerevisiae cln2 rad14 strain, at 50.0 µM, stronger effect = higher value
Method in brief: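 Growth inhibition, relative to vehicle-treated controls, is the read-out. The test organism is a yeast strain with defined genetic alterations, cln2 rad14.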

[5] = NCI Yeast Anticancer Drug Screen. Data for the bub3 strain (AID 167); conditions: S. cerevisiae bub3 mutant strain, at 50.0 µM, stronger effect = higher value
Method in brief: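 Readout: yeast growth inhibition, expressed relative to vehicle-only wells. The test organism is a mutant strain from a panel with lesions in DNA repair or checkpoint genes.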

[6] = NCI Yeast Anticancer Drug Screen. Data for the mlh1 rad18 strain (AID 175); conditions: S. cerevisiae mlh1 rad18 strain growth inhibition; at 50.0 µM; stronger effect = higher value
Method in brief: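 Cells of a genetically altered yeast strain, deficient in DNA damage repair, were treated with compound. Their growth was then compared with that of vehicle-treated cultures to give inhibition.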

Measured: growth inhibition

O=C(c1ccccc1)C1C(c2ccccc2)N1C(=O)c1ccccc1 (stereo unspecified)
inactive: [1] 9.8% | [2] 16.4% | [3] 6.35% | [4] -1.3% | [5] 35.6% | [6] 12.9%

CC(=O)N(C(C)=O)n1c(Cc2ccc(Cl)cc2)n[nH]c1=O
inactive: [1] 32.1% | [2] -53.7% | [3] -26.3% | [4] -5.55% | [5] -30.9% | [6] -65%

CCCCCCCC1CCCC1=O (stereo unspecified)
inactive: [1] -32.1% | [2] -53.6% | [3] -37.8% | [4] 5.7% | [5] -31.8% | [6] -0.8%

CCC(=O)Nc1cc(C)c(C)cc1C
inactive: [1] 4.75% | [2] -10.2% | [3] -2.2% | [4] -42% | [5] 6.6% | [6] -8.4%

CNC(=O)N(C)c1cc(N(C)C)nc(OC)n1
inactive: [1] -16.4% | [2] -34.6% | [3] -19.4% | [4] -9.4% | [5] -20.8% | [6] -23.4%

COc1cc(C2c3cc4c(cc3OC(O)C2C)OCO4)cc(OC)c1OC (stereo unspecified)
inactive: [1] -11.9% | [2] 4.85% | [3] 11.7% | [4] -46.6% | [5] 16.1% | [6] -4.15%

C/C(CC(=O)CCC(=O)Nc1cccc(C(F)(F)F)c1)=N\NC(=O)NN
inactive: [1] -25.8% | [2] -16.8% | [3] -26.4% | [4] 1.95% | [5] -13.9% | [6] -15.8%

CCOC(=O)c1ccc(N=C2C(=S)N(c3ccc(C(=O)OCC)cc3)C(=N)N2/N=C/c2ccccc2)cc1
inactive: [1] 19.4% | [2] 13.4% | [3] 11.5% | [4] -4.55% | [5] 31.9% | [6] 1.95%

Cc1cc(C(C)(C)C)cc(Cc2cc(C(C)(C)C)cc(Cc3cc(C(C)(C)C)cc(C)c3O)c2O)c1O
inactive: [1] -25.8% | [2] -4.75% | [3] -43.3% | [4] -13.3% | [5] -0.6% | [6] -24%

O=C1C(Br)=C(Oc2ccccc2)C(=O)C(Br)=C1Oc1ccccc1
inactive: [1] 7.85% | [2] 11.4% | [3] 13.6% | [4] 1.05% | [5] 10.8% | [6] -8.45%

NC(=O)C1C2CC3C(C2O)C31C(N)=O (stereo unspecified)
inactive: [1] -13.1% | [2] -4% | [3] -14% | [4] -30.1% | [5] -12.9% | [6] -28.7%

Cn1c(=S)[nH]c2sc3c(c2c1=O)CCCCC3
inactive: [1] 12.2% | [2] -0.6% | [3] 8.25% | [4] 6.65% | [5] -4.05% | [6] 8.4%

CC(C)OC(=O)C(C)(OC(=O)c1ccccc1)c1ccccc1 (stereo unspecified)
inactive: [1] 5.35% | [2] -14.8% | [3] 4.35% | [4] -13.1% | [5] 19.1% | [6] 14.3%

ICC1OCOC2C(CI)OCOC12 (stereo unspecified)
inactive: [1] 5.1% | [2] 1.3% | [3] -5.3% | [4] -1.8% | [5] 4.75% | [6] 9.5%

Cc1c(C#N)c(N)[nH]c(=S)c1C#N
inactive: [1] 5.5% | [2] 20.2% | [3] 4.95% | [4] 1.25% | [5] 0.45% | [6] 11.3%

CCCCOC(=O)C1CCCC1=O (stereo unspecified)
inactive: [1] -14.6% | [2] -31.9% | [3] -2.15% | [4] 1.45% | [5] -43.1% | [6] 9.05%

CC(=O)CC(=O)CCC(=O)O
inactive: [1] 30.9% | [2] -20.2% | [3] -0.25% | [4] 7.1% | [5] 13.9% | [6] 32.8%

O=C1/C=C2/C=CC=CN2C(=O)/C=C2/C=CC=CN12
inactive: [1] -1.6% | [2] -15.3% | [3] -15% | [4] 1.65% | [5] 0.95% | [6] -11.9%

Cn1c(COC(=O)NC2CCCCC2)c(COC(=O)NC2CCCCC2)c2ccc3cc(C=O)ccc3c21
inactive: [1] 5.95% | [2] 7.85% | [3] -14.5% | [4] -3.95% | [5] -10.4% | [6] -27.3%

C=CC(=O)NC1CCCCC1
inactive: [1] -8.9% | [2] -10.9% | [3] -19.8% | [4] -8.9% | [5] -6.8% | [6] -22.4%

O.O.O=c1[nH]cc(CO)c(=O)[nH]1.[NH2-].[NH2-].[Pt+2]
inactive: [1] 14.1% | [2] -1.15% | [3] 14.5% | [4] 16.6% | [5] 0.45% | [6] 4.25%

CC(C)(C)CC(C(=O)O)[Si](C)(C)C (stereo unspecified)
inactive: [1] -4.55% | [2] 7.1% | [3] -1.65% | [4] -1.25% | [5] 2.9% | [6] -9.7%

CC(C(O)C(F)(F)F)[N+](=O)[O-] (stereo unspecified)
inactive: [1] -1.7% | [2] -4.5% | [3] 8.65% | [4] -5.2% | [5] -2.05% | [6] 17.2%

CCOC(=O)CCC(=O)N(CC)CC
inactive: [1] 8.7% | [2] 16.6% | [3] 16.4% | [4] 9.9% | [5] -10.9% | [6] -13%

COc1ccccc1C(C)C
inactive: [1] -11.1% | [2] -3.8% | [3] -0.85% | [4] -21.8% | [5] -6.45% | [6] -16.2%

CN(C)c1ccc(NN=C2SC(=Nc3ccccc3)C(=Nc3ccccc3)S2)cc1
inactive: [1] 41.5% | [2] -17.9% | [3] -10.2% | [4] 18.1% | [5] 25.2% | [6] 8.15%

CCOP(=O)(OCC)/C(C#N)=C\c1ccc(OC(C)=O)cc1
inactive: [1] -6.15% | [2] -30.1% | [3] -9% | [4] 23.5% | [5] -25.6% | [6] -31.9%

O=C(O)c1ccc2c(c1C(=O)O)C(=O)OC2(c1ccc(O)cc1)c1ccc(O)cc1
inactive: [1] -14.8% | [2] 11.7% | [3] -21.6% | [4] -21.8% | [5] -10.9% | [6] 4.85%

S=C(Nc1ccc2ccccc2c1)Nc1ccc2ccccc2c1
inactive: [1] 22% | [2] 10.9% | [3] 14.4% | [4] -30.6% | [5] 5.4% | [6] -2%

COc1ccccc1C(OC)c1ccccc1C(=O)O (stereo unspecified)
inactive: [1] -10.9% | [2] -17.1% | [3] -1.4% | [4] -12.5% | [5] -4.7% | [6] -16.1%

O=C(O)c1cc(=O)c2[nH]c3ccccc3c2s1
inactive: [1] -5.2% | [2] -17.9% | [3] -19.5% | [4] 9.55% | [5] -22.6% | [6] 7.95%

O=C(Nc1ccc(Cl)c(Cl)c1)Oc1ccc2ccccc2c1
inactive: [1] 13.4% | [2] 24.9% | [3] 34.5% | [4] -0.35% | [5] 4.1% | [6] 61.1%

CC(O)C(O)C(O)C1OC1=O (stereo unspecified)
inactive: [1] 0.95% | [2] -9.8% | [3] 0.75% | [4] -43% | [5] -8.9% | [6] -1.05%

CCC(=O)OCC(C)COC(=O)CC
inactive: [1] 9.55% | [2] 11.8% | [3] 4.1% | [4] 1.05% | [5] -8.4% | [6] -5.25%

N#C/C(=N/Nc1nc[nH]c1C(N)=O)C(=O)Nc1ccccc1
inactive: [1] 8.6% | [2] 20.9% | [3] 16.6% | [4] -0.1% | [5] -0.6% | [6] 26.1%

Nc1ncnc2c1ncn2CCOCC(O)CO (stereo unspecified)
inactive: [1] -0.75% | [2] -4.3% | [3] -5.95% | [4] -15.4% | [5] -7.7% | [6] -19.9%

CCCC(=O)Nc1cn(COC)c(C(=O)N2C[C@H]3C[C@@]34C2=CC(=O)c2[nH]cc(C)c24)n1
inactive: [1] 49.9% | [2] 22.1% | [3] 56% | [4] 19.9% | [5] 40.8% | [6] 58.8%

COc1cc(/C(C#N)=C/c2ccccn2)c([N+](=O)[O-])cc1OC
inactive: [1] -7.9% | [2] -2% | [3] 6% | [4] -36.6% | [5] 4.5% | [6] -5.9%

Cc1cc(C)c(SSc2c(C)cc(C)cc2C)c(C)c1
inactive: [1] -7.8% | [2] -8.65% | [3] -3.9% | [4] -15.6% | [5] 7.6% | [6] -1.6%

COC(=O)CN(c1c(C)cc(C)c(N)c1C)S(=O)(=O)c1ccccc1
inactive: [1] 0.2% | [2] 15.9% | [3] 4.65% | [4] 5.4% | [5] -11.3% | [6] -25.3%

COC(=O)/C(C#N)=C(/NCc1ccccc1)Nc1ccccc1
inactive: [1] 20.8% | [2] -13.1% | [3] -8.2% | [4] 11.4% | [5] 43.6% | [6] 21.4%
